# Measured values taken from PubChem BioAssay.
# Potency and affinity values are given separately. Values without a mark were called inactive. A call without a number means that no potency is given here. The source made the active and inactive calls. How the calls were made is not given here.
# Experiments:
# [1] = A549 cell cytotoxicity, dose response, cytotoxicity control, plate reader, cherry-pick, antagonist series (AID 743412)
# [2] = toxicity toward HepG2 liver cells – cell-based, plate reader, cherry-pick, antagonist series, cytotoxicity control, dose response (AID 743416)
# [3] = biological target: Melanocortin receptor 4 (Homo sapiens) (UniProt P32245); assay: blockade of melanocortin 4 receptor signaling – cell-based, plate reader, cherry pick, counter-screen for LGR2 antagonist project, dose response (AID 743444)
smiles,measurement,setting,value
COc1ccc(-c2nc(N)n(C(=O)c3cccs3)n2)cc1,outcome,[1],inactive
same,outcome,[2],inactive
same,outcome,[3],inactive
COc1ccc(NC(=O)N(C)C[C@@H]2OCCCC[C@H](C)Oc3ccc(NC(=O)NC4CCCCC4)cc3C(=O)N([C@H](C)CO)C[C@@H]2C)cc1,outcome,[1],inactive
same,outcome,[2],inactive
same,outcome,[3],inactive
Cc1ccc(CNS(=O)(=O)c2ccc3c(c2)CCN3C(=O)CCCC(=O)O)cc1,outcome,[1],inactive
same,outcome,[3],inactive
COc1ccccc1CNS(=O)(=O)c1ccc(N2CCCC2)cc1Br,outcome,[1],inactive
same,outcome,[2],inactive
same,outcome,[3],inactive
COCC#Cc1ccc2c(c1)O[C@H](CN(C)S(=O)(=O)c1cccc(F)c1)[C@@H](C)CN([C@H](C)CO)S2(=O)=O,outcome,[1],inactive
same,outcome,[3],inactive
C[C@H](CO)N1C[C@H](C)[C@@H](CN(C)CC2CCOCC2)Oc2ncc(Br)cc2C1=O,outcome,[1],inactive
same,outcome,[2],inactive
same,outcome,[3],inactive
Cc1ccnc(N2C(=O)c3ccccc3C2Nc2ccc3c(c2)OCCO3)c1 (configuration not stated),outcome,[1],inactive
same,outcome,[2],inactive
same,outcome,[3],inactive
CC(C)N(C(=O)Nc1ccc2nsnc2c1)C(C)C,outcome,[1],inactive
same,outcome,[2],inactive
same,outcome,[3],inactive
CC(C)NC(=O)Nc1ccc2c(c1)C(=O)N([C@H](C)CO)C[C@@H](C)[C@H](CN(C)S(C)(=O)=O)OCCCC[C@H](C)O2,outcome,[1],inactive
same,outcome,[2],inactive
same,outcome,[3],inactive
COc1ccc(S(=O)(=O)N2CCN(C(=O)c3ccc(C)o3)CC2)cc1,outcome,[1],inactive
same,outcome,[2],inactive
same,outcome,[3],inactive
CO[C@@H]1CN(C)C(=O)c2ccc(NC(=O)C3CC3)cc2OC[C@@H](C)NC[C@@H]1C,outcome,[1],inactive
same,outcome,[2],inactive
same,outcome,[3],inactive
O=C(C[C@H]1C=C[C@@H](NC(=O)C2CCC2)[C@H](CO)O1)NCCCN1CCOCC1,outcome,[1],inactive
same,outcome,[2],inactive
same,outcome,[3],inactive
COc1ccc(-c2noc(CCC(=O)N3CCN(c4ccc(Cl)cc4)CC3)n2)cc1,outcome,[1],inactive
same,outcome,[2],inactive
same,outcome,[3],inactive
COc1ccc2c3c([nH]c2c1)[C@H](CO)N(C(C)=O)CC31CCN(C(=O)CN2CCOCC2)CC1,outcome,[1],inactive
same,outcome,[2],inactive
same,outcome,[3],inactive
Cc1noc2ncnc(Sc3ccc(Br)cc3)c12,outcome,[1],inactive
same,outcome,[3],inactive
CC(=O)c1c(C)[nH]c(C(=O)CN2C(=O)NC(C)(c3ccc(C)cc3)C2=O)c1C (configuration not stated),outcome,[1],inactive
same,outcome,[2],inactive
same,outcome,[3],inactive
O=C(NCc1ccc(F)cc1)c1cc(C2CCCCN2S(=O)(=O)c2cccs2)on1 (configuration not stated),outcome,[1],inactive
same,outcome,[2],inactive
same,outcome,[3],inactive
O=S1(=O)CCOC[C@H](CC2CCCCC2)N1Cc1ccccc1F,outcome,[1],inactive
same,outcome,[2],inactive
same,outcome,[3],inactive
CCc1ccc2ncc(S(=O)(=O)c3ccc(C)c(C)c3)c(N3CCCC3)c2c1,outcome,[1],inactive
same,outcome,[2],inactive
same,outcome,[3],inactive
CC(=O)c1ccc(S(=O)(=O)N2CCC(NC(=O)Nc3cccc(F)c3)CC2)cc1,outcome,[1],inactive
same,outcome,[2],inactive
same,outcome,[3],inactive
C[C@@H]1CN([C@H](C)CO)C(=O)c2c(c3ccccc3n2C)-c2ccccc2CO[C@H]1CN(C)S(=O)(=O)c1cn(C)cn1,outcome,[1],inactive
same,outcome,[2],inactive
same,outcome,[3],inactive
COc1cccc(C(=O)Nc2ccc3c(c2)OC[C@@H](C)N(CC2CC2)C[C@H](C)[C@H](OC)CN(C)C3=O)c1,outcome,[1],inactive
same,outcome,[2],inactive
same,outcome,[3],inactive
COc1ccc(NC(=O)Nc2ccc3c(c2)CC(=O)N([C@@H](C)CO)C[C@@H](C)[C@H](CN(C)Cc2ccncc2)O3)cc1,outcome,[1],inactive
same,outcome,[3],inactive
CC1CN(C(=O)c2cccc(S(=O)(=O)Nc3cc(Cl)ccc3Cl)c2)CC(C)O1 (configuration not stated),outcome,[1],inactive
same,outcome,[2],inactive
same,outcome,[3],inactive
CCCCC(=O)N(C)c1c(C)nc2ccc(C(=O)N3CCCCC3)cn12,outcome,[1],inactive
same,outcome,[2],inactive
same,outcome,[3],inactive
C[C@H](CO)N1C[C@H](C)[C@@H](CN(C)S(=O)(=O)c2cccs2)Oc2c(cccc2N(C)C)C1=O,outcome,[1],inactive
same,outcome,[2],inactive
same,outcome,[3],inactive
CCOC(=O)Nc1ccc(N2CCOCC2)c(S(=O)(=O)Nc2ccc(Cl)cc2)c1,"activity change, negative = cytotoxicity",[1],19.4% [at 6 µM]
same,outcome,[2],inactive
same,outcome,[3],inactive
CCCCOc1cc(NCc2ccccc2)c2ncn(C(C)C)c2c1,outcome,[3],inactive
C[C@@H]1CN([C@H](C)CO)C(=O)Cc2cc(NC(=O)CCC(F)(F)F)ccc2O[C@@H]1CN(C)CC1CCCCC1,outcome,[3],inactive
CCOCCCn1c(SCc2nc3ccccc3s2)nc2ccccc2c1=O,outcome,[3],inactive
O=C(Cn1ncc(Cl)c(Cl)c1=O)N1CCOCC1,outcome,[3],inactive
O=C(Nc1ccc(N2CCN(C(=O)c3ccccc3)CC2)cc1)c1cc2ccccc2o1,outcome,[3],inactive
COc1ccccc1N1CCN(C(=O)c2sc3nc(-c4ccc(F)cc4)cn3c2C)CC1,outcome,[3],inactive
COc1cc(/C=N/Nc2nc(C)nc3c2cnn3-c2ccccc2)ccc1O,outcome,[3],inactive
COC(=O)c1ccc(Nc2cc(C)nc3ccc(C)cc23)cc1,outcome,[3],inactive
CCOc1cc(/C=C/C(=O)Nc2ccc(C(=O)NCCN(CC)CC)cc2)ccc1OCC(C)C,outcome,[3],inactive
COc1cccc(C#Cc2ccc([C@@H]3[C@@H](CO)N(C(=O)C4CCC4)[C@H]3C#N)cc2)c1,outcome,[3],inactive
CNCc1ccccc1Sc1ccc(O)c(O)c1,outcome,[3],inactive
CC(C)(C)c1nc2ccc(Cl)cn2c1CC1CCCCC1,outcome,[3],inactive
Cc1ccc(S(=O)(=O)Nc2ccc3c(c2)C(=O)N([C@H](C)CO)C[C@@H](C)[C@H](CN(C)S(=O)(=O)c2cccs2)OCCCC[C@@H](C)O3)cc1,outcome,[3],inactive
c1ccc(COc2cccc(-c3cc4nc(NCCCn5ccnc5)ccn4n3)c2)cc1,outcome,[3],inactive
CC(C)N(C(=O)COC(=O)c1ccccc1C(=O)c1ccc(Cl)c([N+](=O)[O-])c1)C(C)C,outcome,[3],inactive
N#C[C@@H]1[C@H](c2ccc(C#Cc3cccc(F)c3)cc2)[C@@H](CO)N1C(=O)C1CC1,outcome,[3],inactive
Cc1ccc(NC(=O)c2ncn(CC(=O)N3CCN(c4ccccn4)CC3)n2)cc1C,outcome,[3],inactive
O=C(c1ccc(CSc2nc3ccncc3[nH]2)cc1)N1CCN(c2cccc(Cl)c2)CC1,outcome,[3],inactive
CC(C)c1ccc2c(c1)C(N1CCNCC1)Cc1ccc(F)cc1S2 (configuration not stated),outcome,[3],inactive
Cn1c(=O)c2cc(NC(=O)NCc3ccccc3)ccc2n1C/C=C/c1ccccc1,outcome,[3],inactive
C[C@H]1CCCCO[C@@H](CN(C)C(=O)Nc2ccc(C(F)(F)F)cc2)[C@@H](C)CN([C@@H](C)CO)C(=O)c2cc(NC(=O)CCC(F)(F)F)ccc2O1,outcome,[3],inactive
CC(=O)c1ccc(Nc2cc(C)nc3c(C)cc(C)cc23)cc1,outcome,[3],inactive
CCOC(=O)c1c(C)n(C)c2ccc(OCC(O)CNCCc3ccccc3)cc12 (configuration not stated),outcome,[3],inactive
Oc1ccc(-c2csc(-c3cccnc3)n2)c(O)c1,outcome,[3],inactive
COc1ccc(-c2cc(C(F)(F)F)nc(S(=O)(=O)CCCC(=O)Nc3cccc(O)c3)n2)cc1OC,outcome,[3],inactive
CC(C)(C)c1ccc(Cn2c(=O)cnc3ccccc32)cc1,outcome,[3],inactive
COc1ccc(C(=O)CC(Sc2ccccc2N)c2ccc(OC)cc2)cc1 (configuration not stated),outcome,[3],inactive
O=C(CSc1ncnc2[nH]ncc12)Nc1nc(-c2ccc(F)c(F)c2)cs1,outcome,[3],inactive
O=C(C[C@@H]1C[C@H]2c3cc(NC(=O)c4ccc5c(c4)OCO5)ccc3O[C@H]2[C@@H](CO)O1)NCc1ccc(Oc2ccccc2)cc1,outcome,[3],inactive
Cc1ccc2nc(C(F)(F)F)c(C#N)c(N)c2c1,outcome,[3],inactive
CCCCn1nnnc1C(c1cc2ccccc2o1)N1CCN(c2ccncc2)CC1 (configuration not stated),outcome,[3],inactive
COc1ccc(S(=O)(=O)N2CCOCC2)cc1NC(=O)COc1ccc(C)cc1,outcome,[3],inactive
Cc1cccc(Cn2ncc(Cl)c(Cl)c2=O)c1,outcome,[3],inactive
COc1cc(NC2CCCCC2O)c2nc(-c3ccc(Cl)cc3)ccc2c1 (configuration not stated),outcome,[3],inactive
COc1ccc(CCNC(=O)C2CCN(S(=O)(=O)c3ccc(Cl)cc3)CC2)cc1OC,outcome,[3],inactive
CCOc1cccc2sc(Nc3nc4ccc(NC(C)=O)cc4s3)nc12,outcome,[3],inactive
O=C(CSc1nc2ccccc2[nH]1)Nc1nc(-c2cccc(Br)c2)cs1,outcome,[3],inactive
COc1ccccc1CN(C)C[C@@H]1OCc2cnnn2CCCC(=O)N([C@H](C)CO)C[C@H]1C,outcome,[3],inactive
O=C(c1ccc2c(c1)OCCO2)C1CCN(S(=O)(=O)c2ccc(F)cc2)CC1,outcome,[3],inactive
CC(C)OC(=O)c1ccc(NCc2cc(O)ccc2O)cc1Cl,outcome,[3],inactive
